In the library only some 0.4% were active in any assay of this set; here they are far more common.
UDG counter: counter-screen for AID inhibitors: uracil-DNA glycosylase inhibition; FRET deamination/UDG coupled assay, UDG read, 4 h; Potency, µM (titrated, usually from 115 µM), for inactives: at the top dose activity change, negative = inhibition, usual class: inhibitors; 0.14% of 91,000 active; AID 1347430; also: nearly all actives have a fitted effect of over 65% in size
AID inh: inhibitors of human activation induced cytidine deaminase. AID 1347428. Potency, µM (titrated, usually from 115 µM), usual class: inhibitors. AID deamination FRET fluorescence, UDG-coupled, 4 h. 0.32% of 91,000 active. Q9GZX7; also: nearly all actives have a fitted effect of over 25% in size
Target sequence (Q9GZX7 whole entry, looked up): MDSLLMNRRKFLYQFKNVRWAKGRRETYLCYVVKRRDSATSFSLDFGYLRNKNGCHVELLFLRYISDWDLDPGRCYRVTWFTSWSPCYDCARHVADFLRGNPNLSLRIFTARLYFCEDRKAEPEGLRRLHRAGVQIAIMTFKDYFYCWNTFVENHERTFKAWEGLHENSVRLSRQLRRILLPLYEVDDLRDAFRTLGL
Starred values were filed as active, the others as inactive; i = inactive; ? = inconclusive; ! = not active in a repeat; [ ] = remark or other dose. Calls follow the shape of the dose curve; as a rule, active = well fitted curve in the direction sought with a large enough effect; inconclusive = small, poorly fitted or top-dose-only effect, or another doubt; inactive = no such curve, though single readings can be large; an effect the other way counts as inactive or inconclusive. % is scaled to controls: 0 for no effect and ±100 for the full control effect; potency is read from the fitted curve at half-maximal effect.

SMILES	UDG counter	AID inh
CCCCc1nc(CN2CCN(c3cccc(F)c3C#N)CC2)no1	89µM*	?
O=C1C(SCCO)=C(SCCO)C(=O)c2ccccc21	-10%	11µM*
O=C(O)c1cc(-n2c(/C=C\c3ccc(F)cc3)nc3ccccc3c2=O)ccc1Cl	89µM*	?
CC1CCN(c2nc3c(S(=O)(=O)c4ccccc4)nnn3c3ccc(Cl)cc23)CC1	-14%	?
COc1cccc(-c2nn(C)c3sc(C(=O)N4CCN(c5cccc(C)c5)C(C)C4)cc23)c1 (configuration not stated)	?	40µM*
O=Cc1cc(O)ccc1Br	-8%	i
CCCCc1ccc(-c2csc(-c3nc(-c4ccc(C)cc4)c(C)s3)n2)cc1	-4%	i
O=C1CCCc2nccc(-c3ccccc3)c21	-16%	i
Cc1cccc(N2CCN(C(=O)c3cc4ccc5cccnc5c4[nH]3)CC2C)c1 (configuration not stated)	?	35µM*
CCOc1ccc2c(c1)cc(C(=O)NC(C)C)n2C	-9%	i
Cc1ccc2nc(/C(C#N)=C/c3ccco3)[nH]c2c1	-2%	i
N#Cc1ccc(NCc2ccccc2Cl)cc1	-3%	i
CCc1cccc(NC(=O)c2c(C)oc3ncnc(N4CCCCC4)c23)c1	89µM*	i
COCCN(CCOC)C(=O)COC(=O)c1ccc(C#N)cc1	4%	i
CC(=O)NC12CC3CC(C1)CC(C(=O)NC1CCCc4ccccc41)(C3)C2 (configuration not stated)	-1%	i
COc1ccccc1NC(=O)Cn1nc(-c2ccc(C)cc2)c2c(c1=O)CCCC2	5%	?
COc1ccc(CCNC(=O)Cn2c(=O)c3cccn3c3ccc(F)cc32)cc1OC	8%[57.5 µM]	79µM*
COc1cccc(-c2nc(SCc3cc(=O)n4c5c(sc4n3)CCCC5)n[nH]2)c1	-3%	i
Cc1cc(Nc2cccc(C(F)(F)F)c2)nc2ccc(NC(=O)Cc3ccc(Cl)cc3)cc12	-17%	35µM*
Cc1ccc(NC(=O)c2c(C)oc3ncnc(N4CCCCC4)c23)cc1Cl	?	i
CCOc1ccccc1NC(=O)CSc1nc2ccccc2nc1N1CCOCC1	?	22µM*
O=S(=O)(Cc1cccc(F)c1)c1ccc2ccccc2c1	3%	i
N#Cc1ccccc1OCc1csc(-c2ccccc2)n1	89µM*	?
CCCCCCCn1c(SCCC(=O)O)nc2c1c(=O)[nH]c(=O)n2C	4%	i
Cc1ccc2c(c1)-c1c(cnn1CC(=O)N1CCN(c3cc(C)ccc3C)CC1)CO2	-11%	40µM*
SMILES	UDG counter	AID inh
O=C(C1CC1)N(Cc1ccc2c(c1)CN(S(=O)(=O)c1ccccc1F)CCO2)c1ccccc1	0%	?
COc1ccc(C2=NC(c3ccncc3)=Nc3ccc(OC)cc3N2)cc1	-26%	i
N#Cc1ccccc1OCc1ccccc1	0%	i
CC(=O)N1CCc2c(sc3c2c(=O)n(Cc2ccccc2)c(=O)n3Cc2ccc(Cl)cc2)C1	1%	i
COc1ccc(C2=NC(c3ccccc3)=Nc3ccc(C)cc3N2)cc1	79µM*	i
COc1ccc(N2CCN(C(=O)Cn3ncc4c3-c3cc(C)ccc3OC4)CC2)cc1	-16%	i
COc1ccc(-c2csc(N3N=C(C)CC3c3cc(OC)c(OC)c(OC)c3)n2)cc1 (configuration not stated)	89µM*	?
CC(C)COc1ccc(C(=O)Nc2cccc3ncccc23)cc1	0%	i
O=S1(=O)c2ccccc2N(Cc2ccc(F)cc2)c2ccccc21	-17%	?
CCC1=Nc2cc(C(=O)NCc3ccccc3Cl)ccc2Sc2ccc(C)cc21	-6%	i
Cn1c(CC(=O)Nc2ccccc2)nnc1SCC(=O)NC12CC3CC(CC(C3)C1)C2	8%	i
COc1cccc(C2/C(=C(\O)c3ccc4c(c3)OCCO4)C(=O)C(=O)N2CCc2ccccc2)c1 (configuration not stated)	4%	?
Cc1c(-c2cccs2)nc2ccccc2c1-c1ccccc1	-5%	i
CC(C)(C)c1ccc(-c2oc(NC(=O)CCl)c(C#N)c2-c2ccc(C(C)(C)C)cc2)cc1	-10%	i
OCCCNC(=S)NCCc1ccccc1	-2%	i
